Measured values reported in PubChem BioAssay (Tox21).
Values without a mark were called inactive. Results filed as inconclusive are left out. Entries that show only a call come without a potency. The source made the active and inactive calls. Unless noted, calls follow the shape of the dose curve; as a rule, active = well fitted curve in the direction sought with a large enough effect in the repeat runs; inconclusive = weak or mixed curves; inactive = no such curve, though single readings can be large; an effect the other way counts as inactive or inconclusive.

What was measured:
[1] = qHTS assay for small molecule agonists of the p53 signaling pathway (AID 651631; calls by dose curve; also: nearly all actives have a fitted effect of over 15% in size)
Summary of the method: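 Readout was fluorescence from the LiveBLAzer FRET substrate, applied for 2 h at room temperature after 16 h compound exposure at 37 °C. Cells were the p53RE-bla HCT-116 line, with beta-lactamase driven by p53 response elements.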

[2] = qHTS assay for small molecules that induce genotoxicity in human embryonic kidney cells expressing luciferase-tagged ATAD5 (AID 651632); also: nearly all actives have a fitted effect of over 15% in size
Summary of the method: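 Luminescence read-out: after 16 hr compound exposure at 37C, ATAD5-luciferase HEK293T cells received Amplite, 30 min RT, then CCD imaging. A rise in signal marks genotoxic stress.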

[3] = qHTS assay for small molecules that induce genotoxicity in human embryonic kidney cells expressing luciferase-tagged ATAD5 - cell viability (AID 651634; calls by dose curve; also: nearly all actives have a fitted effect of over 25% in size; also: potency is read from the fitted curve at half-maximal effect)
Summary of the method: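 HEK293T ATAD5-luc cells, 2,000/well; compound 15.5 hr, 37C/5% CO2; CellTiter-Fluor 30 min, 37C; fluorescence read.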

[4] = qHTS assay for small molecule disruptors of the mitochondrial membrane potential - cell viability (AID 720634; calls by dose curve;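 also: human HepG2 liver cancer cells; nearly all actives have a fitted effect of over 20% in size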)
Summary of the method: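 Luminescence from CellTiter-Glo (ATP content) gave viability in HepG2 cells, read in the same wells as the MMP dye assay after 1 hr compound exposure at 37 C.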

[5] = qHTS assay for small molecule disruptors of the mitochondrial membrane potential (AID 720635)
Summary of the method: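 Mitochondrial membrane potential tracked with Mito-MPS dye, red aggregates (ex 540/em 590 nm) against green monomers (ex 490/em 535 nm). Compound treatment 1 hr at 37C, dye 30 min in HepG2.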

[6] = qHTS assay to test for compound auto fluorescence at 590 nm (red) in HepG2 cells (AID 720674); also: potency is read from the fitted curve at half-maximal effect
Summary of the method: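 Red autofluorescence (Ex/Em 540/590 nm, Rose Bengal sodium equivalents) was measured in HepG2 cells, 2,000 per well in MEM plus 10% FBS, plated overnight at 37 C. Readings were taken 1 hr after adding 23 nL compound or DMSO, at 37 C and 5% CO2.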

[7] = qHTS assay to test for compound auto fluorescence at 535 nm (green) in HepG2 cells (AID 720675); also: potency is read from the fitted curve at half-maximal effect
[8] = qHTS assay to test for compound auto fluorescence at 460 nm (blue) in HEK293 cells (AID 720678)
Summary of the method: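 Measured: blue fluorescence (Ex 405/Em 460 nm) of compound-treated HEK293 cells, incubated overnight at 37C with 5% CO2 and scaled to triamterene equivalents.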

[9] = qHTS assay to test for compound auto fluorescence at 590 nm (red) in HEK293 cells (AID 720679); also: potency is read from the fitted curve at half-maximal effect
Summary of the method: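 Using HEK293 cells at 2,000 per well, the screen added 23 nL of each compound after cell attachment and incubated overnight (37C, 5% CO2). The plate reader then captured red-label fluorescence, Ex/Em 540/590nm.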

[10] = qHTS assay to test for compound auto fluorescence at 535 nm (green) in HEK293 cells (AID 720680)
[11] = qHTS assay to test for compound auto fluorescence at 460 nm (blue) in HEK293 cell free culture (AID 720681)
Summary of the method: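 Blue fluorescence (Ex 405/Em 460 nm, triamterene-equivalent) was read immediately after pin transfer of compound or DMSO into medium (DMEM, 10% FBS) without cells.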

[12] = qHTS assay to test for compound auto fluorescence at 535 nm (green) in HEK293 cell free culture (AID 720682)
Summary of the method: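 Compounds were pin-transferred into cell-free DMEM with 10% FBS, and green fluorescence was read at excitation 485 nm and emission 535 nm. Intensities were expressed as fluorescein-equivalent values.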

[13] = qHTS assay to test for compound auto fluorescence at 590 nm (red) in HEK293 cell free culture (AID 720683); also: potency is read from the fitted curve at half-maximal effect
Summary of the method: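 Red-channel autofluorescence of compounds in culture medium (DMEM, 10% FBS), no cells, measured at 540/590 nm. Rose Bengal sodium is the reference fluorophore for equivalence.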

[14] = qHTS assay to test for compound auto fluorescence at 590 nm (red) in HepG2 cell free culture (AID 720684); also: potency is read from the fitted curve at half-maximal effect
Summary of the method: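 Cell-free; medium MEM + 10% FBS; compound or DMSO added by pintool; read Ex 540/Em 590 nm; Rose Bengal sodium as red reference fluorophore.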

[15] = qHTS assay to test for compound auto fluorescence at 460 nm (blue) in HepG2 cell free culture (AID 720685)
Summary of the method: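 Cell-free plates of MEM plus 10% FBS received 23 nL compound or DMSO vehicle; blue-channel (405/460 nm) intensity scored against triamterene as reference fluorophore.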

[16] = qHTS assay to test for compound auto fluorescence at 535 nm (green) in HepG2 cell free culture (AID 720686); also: potency is read from the fitted curve at half-maximal effect
[17] = qHTS assay to test for compound auto fluorescence at 460 nm (blue) in HepG2 cells (AID 720687)
Summary of the method: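 Blue-channel autofluorescence (Ex/Em 405/460 nm, triamterene-equivalent) was measured after 1 hr compound exposure at 37 C, 5% CO2. Cells were HepG2, plated overnight at 37 C in MEM plus 10% FBS.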

[18] = qHTS assay for small molecule agonists of the p53 signaling pathway - cell viability (AID 651633; calls by dose curve; also: nearly all actives have a fitted effect of over 30% in size)
Summary of the method: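 Viability counter-read: CellTiter-Glo luminescence (30 min, room temperature) in the same p53RE-bla plates. These plates had been exposed to compounds for 16 h at 37 C.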

[19] = target: Glucocorticoid receptor (Homo sapiens) (UniProt P04150); assay: qHTS assay to identify small molecule agonists of the glucocorticoid receptor (GR) signaling pathway (AID 720691; active = well fitted activation curve with a large enough effect in the signal ratio in the repeat runs, not every such curve was filed as active; the % refers to the signal ratio); settings: GR-bla HeLa, beta-lactamase reporter ratio, 18 h; activation: at 62.4 µM (top of the series) unless noted
Sequence of Glucocorticoid receptor (Homo sapiens) (P04150 whole entry, looked up): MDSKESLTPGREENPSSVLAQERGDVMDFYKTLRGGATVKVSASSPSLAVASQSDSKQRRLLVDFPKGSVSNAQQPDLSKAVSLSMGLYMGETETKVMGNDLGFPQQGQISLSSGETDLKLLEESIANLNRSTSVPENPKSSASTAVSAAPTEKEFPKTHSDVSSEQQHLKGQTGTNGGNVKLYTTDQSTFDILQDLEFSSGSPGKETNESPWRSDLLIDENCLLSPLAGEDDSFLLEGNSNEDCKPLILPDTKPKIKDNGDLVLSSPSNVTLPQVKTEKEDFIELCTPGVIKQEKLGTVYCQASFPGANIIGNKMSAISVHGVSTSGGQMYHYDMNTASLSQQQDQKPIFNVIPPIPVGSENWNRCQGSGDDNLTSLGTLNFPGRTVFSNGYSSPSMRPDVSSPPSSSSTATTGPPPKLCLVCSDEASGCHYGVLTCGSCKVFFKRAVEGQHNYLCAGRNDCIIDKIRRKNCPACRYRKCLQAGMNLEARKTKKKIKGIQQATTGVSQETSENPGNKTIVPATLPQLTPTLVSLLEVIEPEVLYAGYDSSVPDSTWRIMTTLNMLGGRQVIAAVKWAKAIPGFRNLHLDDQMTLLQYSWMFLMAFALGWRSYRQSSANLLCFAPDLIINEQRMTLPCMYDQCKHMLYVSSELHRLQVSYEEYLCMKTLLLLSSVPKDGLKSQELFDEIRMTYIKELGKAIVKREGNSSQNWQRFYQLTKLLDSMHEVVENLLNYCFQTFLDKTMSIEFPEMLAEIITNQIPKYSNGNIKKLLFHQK
Summary of the method: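 HeLa GR-bla reporter line; cells pre-incubated 4 h, compound in DMSO 18 h at 37 C; LiveBLAzer B/G FRET substrate 2 h RT; fluorescence intensity read-out.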

[20] = target: Glucocorticoid receptor (Homo sapiens) (UniProt P04150); assay: qHTS assay to identify small molecule antagonists of the glucocorticoid receptor (GR) signaling pathway (AID 720692; active = well fitted inhibition curve with a large enough effect in the signal ratio in the repeat runs, not every such curve was filed as active; the % refers to the signal ratio)
Summary of the method: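 Read-out: beta-lactamase FRET substrate fluorescence, 2 h at room temperature, in HeLa cells stably carrying a GRE-driven bla reporter. Compounds were co-incubated with 5 nM dexamethasone agonist (final) for 18 h at 37 C.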
Tags tell the direction and shape of the fitted curve or compound fluorescence and quenching.

With `CCN(CC)CCNC(=O)c1cc(Br)c(N)cc1OC` the Potency [1] was “inactive”, the Potency [2] was “inactive” and the Potency [3] was “inactive”. The Potency [4] was “inactive”, the Potency [5] was “inactive” and the Potency [6] was “inactive”. For the same molecule, the Potency [7] was “inactive”, the outcome [8] was “inactive” and the Potency [9] was “inactive”. The outcome [10] was “inactive”, the outcome [11] was “inactive” and the outcome [12] was “inactive”. For the same molecule, the Potency [13] was “inactive”, the Potency [14] was “inactive” and the outcome [15] was “inactive”. For the same molecule, the Potency [16] was “inactive” and the outcome [17] was “inactive”.
For `O=P(O)(OCc1ccccc1)OCc1ccccc1`, the Potency [1] was “inactive”, the Potency [2] was “inactive” and the Potency [3] was “inactive”. For the same molecule, the Potency [4] was “inactive”, the Potency [6] was “inactive” and the Potency [7] was “inactive”. The Potency [9] was “inactive”, the outcome [10] was “inactive” and the outcome [11] was “inactive”. For the same molecule, the outcome [12] was “inactive”, the Potency [13] was “inactive” and the Potency [14] was “inactive”. The outcome [15] was “inactive”, the Potency [16] was “inactive” and the outcome [17] was “inactive”.
With `CNCCCN1c2ccccc2CCc2ccccc21` the Potency [1] was “inactive”, the Potency [2] was “inactive” and the Potency [18] was “inactive”. For the same molecule, the Potency [4] was “inactive”, the fluorescence, % of fluorescein control [7] was 0.0155% [at 18.6 µM] and the fluorescence, % of triamterene [8] was 0.119% [at 18.6 µM]. For the same molecule, the fluorescence, % of fluorescent control [9] was 0.0732% [at 18.6 µM], the fluorescence, % of fluorescent control [11] was 0.0048% [at 18.6 µM] and the fluorescence, % of fluorescent control [13] was 0.0052% [at 18.6 µM]. For the same molecule, the fluorescence, % of Rose Bengal [14] was 0.569% [at 18.6 µM], the fluorescence, % of fluorescent control [15] was 0.0158% [at 18.6 µM] and the fluorescence, % of fluorescein control [16] was -0.0226% [at 18.6 µM]. The fluorescence, % of fluorescent control [17] was 0.0417% [at 18.6 µM].
In the case of `Nc1cccc([N+](=O)[O-])c1`, the Potency [1] is reported as “inactive”, the Potency [2] is reported as “inactive” and the Potency [18] is reported as “inactive”. For the same molecule, the Potency [4] was “inactive”, the Potency [7] was “inactive” and the Potency [9] was “inactive”. For the same molecule, the outcome [10] was “inactive”, the outcome [11] was “inactive” and the outcome [12] was “inactive”. The Potency [13] was “inactive”, the Potency [14] was “inactive” and the outcome [15] was “inactive”. For the same molecule, the Potency [16] was “inactive” and the Potency [19] was “inactive”.
For `CCOC(=O)c1cccnc1`, the Potency [1] was “inactive”, the Potency [2] was “inactive” and the Potency [4] was “inactive”. The Potency [5] was “inactive”, the Potency [6] was “inactive” and the Potency [7] was “inactive”. For the same molecule, the outcome [8] was “inactive”, the Potency [9] was “inactive” and the outcome [10] was “inactive”. The outcome [11] was “inactive”, the outcome [12] was “inactive” and the Potency [13] was “inactive”. The Potency [14] was “inactive”, the outcome [15] was “inactive” and the Potency [16] was “inactive”. The outcome [17] was “inactive” and the Potency [20] was “inactive”.
For `CCN(CC)c1ccc2c(-c3ccccc3C(=O)O)c3ccc(=[N+](CC)CC)cc-3oc2c1`, the Potency [1] was “inactive”, the Potency [2] was “inactive” and the Potency [3] was 21700 nM (active). For the same molecule, the Potency [4] was “inactive”, the Potency [6] was 1000 nM (active) and the Potency [7] was 31600 nM (active). For the same molecule, the outcome [8] was “inactive”, the Potency [9] was 1120 nM [fluorescent] (active) and the outcome [11] was “inactive”. For the same molecule, the Potency [13] was 2000 nM [fluorescent] (active), the Potency [14] was 1120 nM [fluorescent] (active) and the outcome [15] was “inactive”. For the same molecule, the Potency [16] was 31600 nM [fluorescent] (active).
With `COC(C)OC` the Potency [1] was “inactive”, the Potency [2] was “inactive” and the Potency [18] was “inactive”. For the same molecule, the Potency [4] was “inactive”, the Potency [6] was “inactive” and the Potency [7] was “inactive”. The outcome [8] was “inactive”, the Potency [9] was “inactive” and the outcome [10] was “inactive”. For the same molecule, the outcome [11] was “inactive”, the outcome [12] was “inactive” and the Potency [13] was “inactive”. For the same molecule, the Potency [14] was “inactive”, the outcome [15] was “inactive” and the Potency [16] was “inactive”. The outcome [17] was “inactive”, the Potency [19] was “inactive” and the Potency [20] was “inactive”.
